Assay outcomes (PubChem BioAssay)
HP1b binding inh: blocks HP1-beta chromodomain binding to methylated histone tails; Potency, µM (doses to about 114 µM), for the others: at the highest dose activity change, negative = inhibition, most hits filed as inhibitors; AID 540317; P83916; AlphaScreen HP1-beta / biotin-H3K9me3 peptide binding; 390,000 tested, 0.56% active; note: nearly all actives have a fitted effect of over 70% in size
Target sequence (P83916 whole entry, looked up): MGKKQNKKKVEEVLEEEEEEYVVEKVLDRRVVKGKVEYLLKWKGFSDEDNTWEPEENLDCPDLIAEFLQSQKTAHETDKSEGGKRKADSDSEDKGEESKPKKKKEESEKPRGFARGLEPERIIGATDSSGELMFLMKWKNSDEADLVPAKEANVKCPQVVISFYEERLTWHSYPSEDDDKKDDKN
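AlphaScreen: HP1-beta (50 nM) preformed 30 min with biotin-H3(1-18)K9me3 peptide (50 nM) in PBS pH 7.4, 0.01% Tween-20. Compound added for 30 min at RT, then streptavidin donor/nickel chelate acceptor beads (10 ug/mL) for 30 min.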
JMJD2A Tudor inh: JMJD2A Tudor domain (human) inhibition; AlphaScreen JMJD2A-Tudor / H3K4me3 peptide binding; AID 504339; 390,000 tested, 4.4% active; Potency, µM (titrated, usually from 114 µM), without a hit: top-dose activity change, negative = inhibition, actives largely listed as inhibitors; O75164; note: % is set by controls: 0 for no effect and ±100 for the full control effect; nearly all actives have a fitted effect of over 50% in size
G9a block: inhibitors of human histone lysine methyltransferase G9a; Potency, µM (top dose mostly 102 µM), for inactives: top-dose activity, negative = inhibition, most hits filed as inhibitors; G9a H3K9 monomethylation, AlphaScreen, 2 h; AID 504332; 350,000 tested, 8.8% active; note: % is set by controls: 0 for no effect and ±100 for the full control effect; nearly all actives have a fitted effect of over 75% in size
Target sequence (Q96KQ7 913-1193 limits assumed): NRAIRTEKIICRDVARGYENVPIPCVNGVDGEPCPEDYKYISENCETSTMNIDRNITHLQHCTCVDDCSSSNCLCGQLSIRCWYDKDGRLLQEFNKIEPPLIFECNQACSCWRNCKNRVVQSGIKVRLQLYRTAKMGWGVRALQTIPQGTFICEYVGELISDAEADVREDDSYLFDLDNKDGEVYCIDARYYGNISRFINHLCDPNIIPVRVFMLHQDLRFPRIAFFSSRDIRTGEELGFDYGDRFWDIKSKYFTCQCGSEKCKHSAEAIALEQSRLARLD
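Compounds were preincubated with 20 nM G9a for 15 min, after which biotinylated H3K9 peptide (500 nM) and SAM (20 uM) started a 2 h room-temperature reaction. Monomethylated product was quantified by antibody-based AlphaScreen chemiluminescence.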
BAZ2B block: inhibitors of human BAZ2B bromodomain; Q9UIF8; Potency, µM (series often up to 114 µM), inactives show at the top dose activity change, negative = inhibition, most hits filed as inhibitors; AlphaScreen BAZ2B-H3K14Ac peptide displacement; AID 504333; 360,000 tested, 4.4% active; note: % is set by controls: 0 for no effect and ±100 for the full control effect; nearly all actives have a fitted effect of over 60% in size
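Compounds, titrated to a top concentration of 110 uM, were incubated 30 min at room temperature with preformed BAZ2B/acetyl-K14 H3 peptide complex (50 nM each). Proximity signal was measured by AlphaScreen after 20 min with beads.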
Sfp inh: Sfp phosphopantetheinyl transferase inhibition; Q9F4F7; Biochemical Sfp PPTase activity, qHTS; Potency, µM, without a hit: largest response in the series, negative = inhibition, most hits filed as inhibitors; 310,000 tested, 3.5% active; AID 1490;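 note: the enzyme is Sfp with the accession as filed and its product quenches rhodamine fluorescence; 0% = enzyme reaction without inhibitor and -100% = no enzyme wells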
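With Hepes-Na pH 7.6 buffer containing 10 mM MgCl2, Sfp (15 nM) modified BHQ-2-YbbR (12.5 uM) using rhodamine-CoA (5 uM). Two reads 30 minutes apart at 525/598 nm yielded each well's rate.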
The depositor's hits bear a star; [ ] = remark or other dose. Sampled rows, rich in hits. Any-hit rate of the full collection: about 12%. Calls come from the whole dose curve; as a rule, active = well fitted curve in the direction sought with a large enough effect; inconclusive = small, poorly fitted or top-dose-only effect, or another doubt; inactive = no such curve, though single readings can be large; an effect the other way counts as inactive or inconclusive. Potency is the fitted concentration of half-maximal effect.

For CC1CCCCN1S(=O)(=O)c1ccc2[nH]c(=O)cc(C(=O)NCCCN3CCCCCC3)c2c1 (stereo unspecified) the results were HP1b binding inh 12%, JMJD2A Tudor inh -35%, G9a block 79µM*, BAZ2B block -16%[57.1 µM] and Sfp inh -1%.
`Cc1ccc(C(CC(=O)NCC2(c3ccccc3)CCCC2)c2ccccc2)c(O)c1` (stereo unspecified) gave HP1b binding inh 8%, JMJD2A Tudor inh -10%, G9a block -17%[59 µM] and BAZ2B block 5%.
Screening CC(=O)Oc1ccc(C(=O)NCCc2ccccc2)cc1 returned HP1b binding inh 32%, JMJD2A Tudor inh -6%, G9a block -6%, BAZ2B block -4% and Sfp inh 15%.
CC(C)(C)c1cc(C(=S)N2CCCC2)cc(C(C)(C)C)c1O was read as HP1b binding inh -22%, JMJD2A Tudor inh inconclusive, BAZ2B block inconclusive and Sfp inh 40µM*.
For CCOc1ccccc1CN1CCc2nc(Nc3ccc4c(c3)OCCO4)ncc2C1 the results were HP1b binding inh inconclusive, JMJD2A Tudor inh 56µM*, G9a block inconclusive and BAZ2B block 40µM*.
CC(C)Cn1c(N)c(C(=O)COC(=O)C2CCCCC2)c(=O)n(C)c1=O was read as HP1b binding inh -9%, JMJD2A Tudor inh 25µM*, G9a block inconclusive, BAZ2B block 1% and Sfp inh -13%.
For COc1ccc(NC(=S)Nc2ccc(S(N)(=O)=O)cc2)c(OC)c1 the results were HP1b binding inh -10%, JMJD2A Tudor inh -10%, G9a block 56µM*, BAZ2B block -38% and Sfp inh -14%.
Screening CC[C@H](C)[C@H](NC(=O)[C@H](CC(=O)O)NC(=O)[C@H](CC(N)=O)NC(=O)[C@@H](NC(=O)[C@H](CCCNC(=N)N)NC(=O)[C@@H](NC(=O)[C@@H](NC(=O)[C@@H](NC(=O)[C@@H](NC(=O)[C@H](CCCCN)NC(=O)[C@@H](NC(=O)[C@H](CC(C)C)NC(=O)[C@@H](NC(=O)[C@H](CCCCN)NC(=O)[C@@H](NC(=O)[C@H](CC(=O)O)NC(=O)[C@H](CC(=O)O)NC(=O)[C@H](CCC(N)=O)NC(=O)[C@@H](NC(=O)[C@H](CCCCN)NC(=O)[C@H](CCC(N)=O)NC(=O)[C@@H](NC(=O)[C@@H]1CCCN1C(=O)[C@@H](N)C(C)C)[C@@H](C)CC)C(C)C)[C@@H](C)O)[C@@H](C)O)[C@@H](C)CC)[C@@H](C)O)[C@@H](C)CC)C(C)C)[C@@H](C)O)[C@@H](C)CC)C(=O)N[C@@H](CO)C(=O)N[C@@H](Cc1cnc[nH]1)C(=O)N[C@H](C(=O)N[C@@H](CCC(N)=O)C(=O)N[C@@H](CO)C(=O)N[C@H](C(=O)N[C@@H](CO)C(=O)N[C@@H](CO)C(=O)N[C@@H](CCCCN)C(=O)N[C@@H](CCC(N)=O)C(=O)N[C@@H](CCCCN)C(=O)O)C(C)C)[C@@H](C)O returned Sfp inh 2%.
`Cc1ccc(N2C(=O)C3C4C=CC(CC4)C3C2=O)cc1[N+](=O)[O-]` (stereo unspecified) gave HP1b binding inh 32%, JMJD2A Tudor inh -1%, G9a block -46%[0.501 µM], BAZ2B block 79µM* and Sfp inh 32µM*.
Screening CCN(CC)c1ccc(C(=O)OCC(=O)NC2CCCCC2C)cc1 (stereo unspecified) returned HP1b binding inh 1%, JMJD2A Tudor inh 50µM*, G9a block -11%, BAZ2B block 7% and Sfp inh -14%.
COc1cccc(C2=CC(c3ccc(N(C)C)cc3)n3ncnc3N2)c1 (stereo unspecified) was read as G9a block 40µM*, BAZ2B block 4% and Sfp inh inconclusive.
Cc1ccc(NC(=O)NCc2cccn2Cc2ccccc2)c(C)c1 was read as HP1b binding inh 23%, JMJD2A Tudor inh -18%, G9a block -2%[59 µM] and BAZ2B block -12%.
CCOc1ccc(C(=O)Nc2c(C)nc(Nc3ccccc3)nc2Nc2ccccc2)cc1OCC was read as HP1b binding inh 23%, JMJD2A Tudor inh -12%, G9a block -27%[59 µM] and BAZ2B block -31%.
Screening CCn1c(SC(=O)NC2CCCCC2)nnc1-c1cccs1 returned HP1b binding inh 22µM*, JMJD2A Tudor inh 4.5µM*, G9a block inconclusive, BAZ2B block 4% and Sfp inh -7%.
`COc1cc2c(cc1OC)CN(C(=O)c1cc(C3CC3)nn1-c1ccccc1)CC2` gave HP1b binding inh 6%, JMJD2A Tudor inh -33%, G9a block inconclusive and BAZ2B block inconclusive.
Screening COc1ccc(N2CCN(C(=O)c3cccc(NC(=O)c4nsc5ccccc45)c3)CC2)cc1 returned HP1b binding inh inconclusive, JMJD2A Tudor inh inconclusive, G9a block 10µM* and BAZ2B block 7.9µM*.
`Cn1c(=O)[nH]c2c(c1=O)CCO2` gave HP1b binding inh 16% and JMJD2A Tudor inh -6%.
Screening COc1cc(S(=O)(=O)n2ccnc2C(C)C)ccc1Br returned HP1b binding inh 14%, JMJD2A Tudor inh -10%, G9a block -1%[59 µM] and BAZ2B block -12%.
CCc1ccccc1NC(=O)Nc1nnc(N(CC)c2ccccc2)s1 was read as HP1b binding inh 2%, JMJD2A Tudor inh -17%, G9a block -31%[59 µM] and BAZ2B block -2%.
For Cc1cc(=O)[nH]c(NN)n1 the results were HP1b binding inh 27%, JMJD2A Tudor inh -4%[11.4 µM], BAZ2B block 0% and Sfp inh 45µM*.
Screening Cc1cc(Cl)ccc1NC(=O)CSc1nnc(-c2ccncc2)n1Cc1ccco1 returned HP1b binding inh 0%, JMJD2A Tudor inh -18%, G9a block inconclusive, BAZ2B block 0% and Sfp inh inconclusive.
For CNc1ncnc2sc(-c3ccccc3)cc12 the results were HP1b binding inh 32%, JMJD2A Tudor inh -5%, G9a block -3%, BAZ2B block 11% and Sfp inh -29%.
For CCN(CC)C(=O)CS(=O)(=O)CC(=O)Nc1cc(OCCOC)c(Cl)cc1Cl the results were HP1b binding inh 8%, JMJD2A Tudor inh -3%, G9a block 50µM*, BAZ2B block 4% and Sfp inh 13%.
Screening COc1ccc(-c2cc(C(=O)N3CCN(c4ncccn4)CC3)c3ccccc3n2)c(OC)c1 returned HP1b binding inh 25%, JMJD2A Tudor inh -4%, G9a block inconclusive, BAZ2B block -1% and Sfp inh -2%.
For COc1ccc(CCn2c3c(c(=O)[nH]c2=S)CN(Cc2ccccc2)CN3)cc1OC the results were HP1b binding inh 6% and JMJD2A Tudor inh -22%.
Screening CC(C(=O)N1CCOCC1)c1ccccc1 (stereo unspecified) returned HP1b binding inh 33%, JMJD2A Tudor inh -15%, G9a block 5%[2.33 µM] and BAZ2B block -2%.
Clc1ccc(C2=Nn3c(Cn4nnc5ccccc54)nnc3SC2)cc1 was read as HP1b binding inh inconclusive, JMJD2A Tudor inh 79µM*, BAZ2B block inconclusive and Sfp inh 32µM*.
`O=C(c1ccccc1)N1CCN(C2C3CC4CC(C3)CC2C4)CC1` (stereo unspecified) gave HP1b binding inh 22%, JMJD2A Tudor inh -7%, G9a block 3%, BAZ2B block 13% and Sfp inh -6%.
Cc1cccc(NC(=O)Cn2c(=O)c3cccn3c3ccccc32)c1C was read as HP1b binding inh 48%, JMJD2A Tudor inh -13%, G9a block -3%[59 µM] and BAZ2B block -6%.
For O=C(O)COc1ccc(/C=C/c2ccc3cccc([N+](=O)[O-])c3n2)cc1 the results were HP1b binding inh inconclusive, JMJD2A Tudor inh inconclusive, G9a block 28µM*, BAZ2B block 56µM* and Sfp inh -10%.
